Screening results as filed in PubChem BioAssay.
The list is not random: actives were taken first. Their share in the collection is about 3.5%.
MITF primary = MITF inhibitors, primary screen, biochemical, AlphaScreen, human; Microphthalmia-associated transcription factor (Homo sapiens), O75030; 650,000 compounds, 0.91% hits; AlphaScreen MITF homodimerization, bead proximity signal; inhibition, % at 2.6 µM; in the data active means inhibition above about 50%;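 further: 0% = vehicle wells with protein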
FBW7 activator = FBW7 E3 ligase activators, primary screen, biochemical, AlphaScreen, human; F-box/WD repeat-containing protein 7 (Homo sapiens), Q969H0; AlphaScreen FBW7–phospho-cyclin E peptide binding, activator screen; normalized activity (activation), % at 26.1 µM; 650,000 compounds, 0.13% hits; AID 1259310, 2017; in the data active means normalized activity above about 1.9%;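 further: purified mutant Fbw7 with reduced substrate affinity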
GPR151 ag = activators of human GPR151, primary screen, cell-based, PathHunter beta-arrestin, luminescence; PathHunter beta-arrestin GPR151 cells; AID 1508602, 2020; activation, % at 11.2 µM; G-protein coupled receptor 151 (Homo sapiens), Q8TDV0; 650,000 compounds, 1% hits; in the data active means activation above about 4.9%;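 further: 0% = median of compound wells and 100% = cells with positive control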
Target sequence (Q8TDV0 whole entry, looked up): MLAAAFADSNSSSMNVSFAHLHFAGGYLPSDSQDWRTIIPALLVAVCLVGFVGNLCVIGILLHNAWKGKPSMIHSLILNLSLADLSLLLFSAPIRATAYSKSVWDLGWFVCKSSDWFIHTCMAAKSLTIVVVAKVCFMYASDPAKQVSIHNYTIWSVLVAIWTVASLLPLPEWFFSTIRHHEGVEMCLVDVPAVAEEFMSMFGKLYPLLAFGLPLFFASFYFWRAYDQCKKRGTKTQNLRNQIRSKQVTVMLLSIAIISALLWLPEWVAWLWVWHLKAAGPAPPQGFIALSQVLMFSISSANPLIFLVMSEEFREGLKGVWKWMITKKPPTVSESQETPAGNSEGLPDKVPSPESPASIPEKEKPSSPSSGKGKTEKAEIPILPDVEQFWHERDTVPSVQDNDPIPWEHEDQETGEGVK
TEAD-YAP block = TEAD-YAP interaction inhibition, primary screen, TEAD-YAP interaction inhibitor project, luminescence, HEK-TIYL cells | TEAD-Gal4/YAP UAS-luciferase luminescence | inhibition, % at 9.12 µM | 640,000 compounds, 1.4% hits; in the data active means inhibition above about 32%;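 further: 0% = median of test compound wells and 100% = reference inhibitor wells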
GPR151 conf act = GPR151 activators, triplicate retest, confirmation, cell-based, PathHunter beta-arrestin, luminescence. 6,700 tested, under 10 active. shares compounds with GPR151 ag. GPR151 PathHunter beta-arrestin cells, 90 min; % of EA-reagent control over plate median. activation, % at 11.2 µM;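 active means mean percent activation across replicates above the confirmation screen cutoff of 4.91%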
GPR119 counter = GPR119 activators in beta-arrestin cells, counter-screen for GPR151 activator project, cell-based, PathHunter beta-arrestin, luminescence, triplicate; shares compounds with GPR151 ag; 90 min; 0 = compound-well median, 100 = enzyme-acceptor control; activation, % at 11.2 µM; 6,700 compounds, 0.3% hits;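 active means mean percent activation in the counterscreen above 29.09%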;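 further: counterscreen on off-target GPR119 to flag nonselective hits from the GPR151 activator screen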
* marks the source's active call; other numbers are inactive results; x = no result given.

SMILES	MITF primary	FBW7 activator	GPR151 ag	TEAD-YAP block	GPR151 conf act	GPR119 counter
Cc1ccc(C2=NS(=O)(=O)N(C)C(C(=O)Nc3ccc(F)cc3F)=C2)cc1	0	0	11*	-1	1	-10
COC(=O)C1=C(C)NC2=C(C(=O)CC(C)(C)C2)C1c1coc2ccc(C)cc2c1=O (configuration not stated)	-1	0	0	0	x	x
CSc1cccc(NC(=O)c2nccnc2C(=O)O)c1	7	0	3	-1	x	x
O=S(=O)(NCc1csc(-c2cccnc2)n1)c1ccc(Br)cc1	11	0	5.6*	-9	0	-10
Cc1cc(C(=O)N2C=CC(C(F)(F)F)=NCC2)nn1C	4	0	5.0*	-3	0	-3
COc1cccc(C2C(C(=O)OCCOc3ccccc3)=C(C)NC3=C2C(=O)CC(c2ccc(Cl)cc2)C3)c1 (configuration not stated)	9	0	-2	15	x	x
C=CCC(NCc1ccccc1)C12C=CC(O1)C(C(=O)OC)=C2C(=O)OC (configuration not stated)	7	0	-1	6	x	x
O=C1N[C@@H](COCc2ccccc2)C(=O)N2CCN(Cc3cccc(Cl)c3)C[C@H]12	7	0	0	-3	x	x
Cc1ncc(CO)c(CNc2ccccc2C(F)(F)F)c1O	-3	0	0	8	x	x
CCOC(=O)CCC(=O)Nc1cccc(Cl)c1Cl	5	0	6.9*	4	0	-4
COc1ccc(C[C@@H]2NC(=O)[C@H]3CN(C(=O)c4cc(Cl)cc(Cl)c4)CCN3C2=O)cc1	11	0	7.4*	-1	1	13
CC(=O)c1cccc(NC(=O)CSc2nnc(-c3cc4ccccc4cc3O)n2C)c1	-1	0	5.0*	12	0	-2
CCC(C)NC(=O)c1cn(-c2cccc(OC)c2)c(=O)c2ccccc12 (configuration not stated)	3	0	5.4*	-3	0	2
O=C(COC(=O)c1cc(O)c(O)c(O)c1)NC1CCCc2ccccc21 (configuration not stated)	32	0	-1	8	x	x
Cc1ccc(S(=O)(=O)C2CCN(C(=O)c3cc(C)n(C)n3)CC2)cc1	3	0	0	8	x	x
C=C(F)CN1CCN(c2c(F)cccc2NC(=O)c2ccc(Br)o2)CC1	1	1	0	-8	x	x
O=C1NCC(O)=C1C=Nc1ccc(O)cc1	15	0	0	5	x	x
COc1ccc(-c2cc(-c3cc(OC)ccc3O)[nH]n2)cc1	12	-1	0	-46	x	x
COc1ccccc1-c1cnc2ccc(NCc3ccc(S(N)(=O)=O)cc3)nn12	-11	0	9.4*	3	0	9
COC(=O)c1sc2cc([N+](=O)[O-])cc(Sc3ccccc3)c2c1-n1cccc1	-11	0	5.7*	-14	0	-8
CC(=O)N/N=C(\C)CC(=O)Nc1ccc2c(c1)OCCO2	-1	0	0	-2	x	x
COc1cccc(C(Nc2cc(C)ccn2)c2ccc3cccnc3c2O)c1 (configuration not stated)	32	0	5.1*	80*	0	0
CN(C)S(=O)(=O)c1ccc(C(=O)OCc2nc3ccccc3s2)cc1	-2	0	6.9*	-5	0	9
O=C(COC(=O)c1cccc(S(=O)(=O)NCC(F)(F)F)c1)c1ccccc1	16	0	5.6*	-9	-1	0
O=C(Nc1nc2ccccc2s1)c1cccc(Cl)c1Cl	0	0	-1	-82	x	x
SMILES	MITF primary	FBW7 activator	GPR151 ag	TEAD-YAP block	GPR151 conf act	GPR119 counter
COc1ccc(N2C(=O)NC3CC2(C)Oc2c(OC)cccc23)c(OC)c1 (configuration not stated)	7	0	6.7*	12	2	11
CC(=O)c1ccc(NC(=O)CN2CCN(Cc3nc4ccccc4n3C)CC2)cc1	1	0	6.3*	-3	0	-3
Cc1cccc(-n2c(O)c(/C=N/n3cnnc3)c(=O)[nH]c2=O)c1	-2	0	5.3*	-1	0	-3
COc1ccccc1NC(=O)c1ccc(SCC(=O)NC2CCCCCC2)c([N+](=O)[O-])c1	15	0	8.3*	13	0	6
CC(=O)Nc1ccc(S(=O)(=O)Nc2nnc(-c3ccc(F)cc3)s2)cc1	0	0	6.7*	-7	2	7
O=C(CN1CCN(Cc2nc(-c3ccccc3)cs2)CC1)NCc1ccco1	3	0	0	-11	x	x
O=C(C1c2ccccc2C(=O)N2CCc3ccccc3C12)N1CCN(C2CCCCC2)CC1 (configuration not stated)	-2	0	12*	4	0	-3
COc1ccc(NC(=O)c2cc(-c3ccccc3F)no2)cc1OC	7	0	-1	6	x	x
CCCCCC1CCc2nc(/C=C/c3ccccc3)ccc2C1 (configuration not stated)	12	0	6.0*	2	-1	-7
Fc1ccccc1CN1CCC(N2CCCCC2)CC1	-19	0	-1	5	x	x
CC(=O)Oc1cccc(/C=C2/C(=O)NN(c3ccc(C)c(C)c3)C2=O)c1	2	1	5.0*	-6	-1	-13
CCOC1(OCC)N=C(N)C2(C#N)C(c3cccc(Br)c3)C12C#N (configuration not stated)	23	0	1	-10	x	x
CC(=O)c1ccc(OCC(O)CN2CCCCC2C)cc1 (configuration not stated)	-22	0	5.2*	0	-1	-12
O=C(Nc1ccc(Cl)cc1)c1cnc2ccccn12	17	0	-1	-23	x	x
CCOC(=O)N1CCC(N(CCN(C)C)C(=S)Nc2cccc(CC)c2)CC1	-8	0	0	-8	x	x
Cn1c(=O)c2c(nc(NN)n2Cc2ccccc2)n(C)c1=O	6	0	6.8*	3	-1	-7
NC(=O)C1CCN(c2ccc3cccc(OCc4ccc(F)cc4)c3n2)CC1	-4	0	-2	1	x	x
COc1ccc(S(=O)(=O)Nc2ccc(S(=O)(=O)Nc3ccc(C)c(C)c3)cc2)cc1	5	0	2	3	x	x
COc1ccc(-n2ccnc2CN2CCN(C(C)C)C(CCO)C2)cc1 (configuration not stated)	5	0	5.0*	-1	0	-9
CC(Oc1ccc(Br)cc1)C(=O)O/N=C(\N)c1cccc([N+](=O)[O-])c1 (configuration not stated)	13	0	5.7*	-6	-1	8
COC(=O)c1ccc(Cl)c(NS(=O)(=O)c2ccc(OC)c(Cl)c2)c1	-14	0	1	-1	x	x
COc1ccc(C2C(C(C)=O)=C(O)C(=O)N2CCO)c(OC)c1 (configuration not stated)	-7	0	0	-2	x	x
